Experimental data reported in PubChem BioAssay.
The source made the active and inactive calls.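 The calls were made as follows: active = at least 20% inhibition of 6-phosphogluconate dehydrogenase activity; inactive = the rest.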

biological target: 6-phosphogluconate dehydrogenase, decarboxylating (Homo sapiens) (UniProt P52209); assay: inhibition of human phosphogluconate dehydrogenase – biochemical, recombinant enzyme, NADPH absorbance, primary screen (AID 1159550); details: recombinant 6PGD, NADPH absorbance 341 nm; at 10 µM; active compounds read high
Sequence (P52209 whole entry, looked up): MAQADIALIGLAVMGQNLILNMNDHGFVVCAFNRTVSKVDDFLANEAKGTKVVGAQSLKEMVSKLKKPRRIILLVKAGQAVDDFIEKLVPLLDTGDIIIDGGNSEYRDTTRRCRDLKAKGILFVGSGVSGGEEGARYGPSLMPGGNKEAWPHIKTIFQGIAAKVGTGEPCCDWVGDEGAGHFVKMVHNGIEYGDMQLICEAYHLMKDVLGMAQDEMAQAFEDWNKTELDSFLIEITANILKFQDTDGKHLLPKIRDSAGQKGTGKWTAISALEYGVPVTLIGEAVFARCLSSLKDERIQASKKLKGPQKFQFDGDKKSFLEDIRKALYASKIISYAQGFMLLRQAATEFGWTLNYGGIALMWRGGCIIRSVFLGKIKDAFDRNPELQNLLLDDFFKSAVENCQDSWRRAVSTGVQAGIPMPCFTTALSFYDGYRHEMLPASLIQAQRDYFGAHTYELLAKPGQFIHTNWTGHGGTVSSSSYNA

inhibition, inactive:
CC1CCC(C(C)C)C(O)C1 (centres undefined) -10.6%
CC(=O)O[C@@H]1CC2C(C)(C)[C@H](O)C[C@H](O)[C@]2(C)C2CC[C@@]3(C)C(=CC(=O)O[C@H]3c3ccoc3)[C@@]21C (some centres undefined) 13.2%
Cc1ccc(C(C)C)c(O)c1C(=O)O 7.11%
CC(=O)O[C@@H]1CC2C(C)(C)C(=O)CC[C@]2(C)C2CC[C@]3(C)C(=CC(=O)O[C@H]3c3ccoc3)[C@@]21C (some centres undefined) 14.2%
C[C@H]1O[C@H]1P(=O)(O)O 6.14%
COc1ccc(-c2coc3c(OC)c(OC)cc(OC)c3c2=O)cc1 4.09%
CC(C)CCCC(C)C1CCC2C3CC(=O)[C@H]4CC(O)CCC4(C)C3CCC12C (some centres undefined) -4.09%
Oc1ccc2c(c1)OC[C@]1(O)Cc3cc(O)c(O)cc3C21 (some centres undefined) 9.03%
CCCC(=O)OC1(C(=O)CO)CCC2C3CCC4=CC(=O)CCC4(C)C3C(O)CC21C (centres undefined) -0.0758%
Oc1cc(O)cc(/C=C/c2ccccc2)c1 -1.17%
CCC1(C2OC(C3OC(O)(CO)C(C)CC3C)CC2C)CCC(C2(C)CCC3(CC(O)C(C)C(C(C)C(OC)C(C)C(=O)O)O3)O2)O1 (centres undefined) 3.18%
CC(=O)OC1CCC2(C)C(CCC3C2CC(=O)C2(C)C3CC3OC4(CCC(C)CO4)C(C)C32)C1 (centres undefined) 5.72%
COC(=O)C[C@H]1C(C)(C)C(OC(C)=O)[C@]2(O)C=C3C4CC(=O)O[C@@H](c5ccoc5)[C@]4(C)CCC3[C@@]1(C)C2=O (some centres undefined) -4.04%
N[C@@H](C=O)[C@@H](O)[C@H](O)[C@H](O)CO -0.658%
COc1ccc2c(c1)[C@@]1(C)CCC(=O)C[C@@H]1CC2 3.57%
CC(=O)OCC(=O)[C@@]1(O)CC[C@H]2[C@@H]3CC[C@@H]4C[C@H](OC(C)=O)CC[C@]4(C)[C@H]3C(=O)C[C@@]21C 4.42%
CC(=O)C1CCC2C3CC=C4CC(O)CCC4(C)C3CCC12C (centres undefined) -15.3%
CC(=O)OC(C)(CCC=C(C)C)C1CC=C(C)CC1 (centres undefined) 0.603%
Oc1ccc2c(c1)OC[C@H]1c3cc4c(cc3O[C@@H]21)OCO4 -3%
CCC[C@H]1CC2=C(C[C@@H](CC)CC3=C1C(=O)OC3=O)C(=O)OC2=O -4.81%
CC1(C)C(=O)[C@H]2C[C@]3(O)C4=CC(=O)O[C@@H](c5ccoc5)[C@@]4(C)CCC3[C@](C)(C2=O)[C@H]1CC(=O)O (some centres undefined) -7.25%
C[C@@H]1O[C@@H](O[C@H]2[C@H](O[C@H]3CC[C@@]4(C)[C@@H](CC[C@]5(C)[C@@H]4CC=C4[C@@H]6CC(C)(C)CC[C@]6(C(=O)O[C@@H]6O[C@H](CO[C@@H]7O[C@H](CO)[C@@H](O[C@@H]8O[C@@H](C)[C@H](O)[C@@H](O)[C@H]8O)[C@H](O)[C@H]7O)[C@@H](O)[C@H](O)[C@H]6O)CC[C@]45C)[C@]3(C)CO)OC[C@H](O)[C@@H]2O)[C@H](O)[C@H](O)[C@H]1O 5.65%
CC(=O)OC1CC2C(C)(C)C(=O)C=CC2(C)C2CCC3(C)C(c4ccoc4)OC(=O)C4OC43C12C (centres undefined) -18.7%
CC(C)[C@@H](C)/C=C/[C@@H](C)[C@H]1CC[C@H]2C3=CCC4CC(=O)CC[C@]4(C)[C@H]3CC[C@]12C (some centres undefined) 2.32%
C=CCCCCCCCCCCC[C@@H](O)C[C@@H](O)CO -7.76%
C[C@@H]1CC[C@@]2(OC1)O[C@H]1C[C@H]3[C@@H]4CC=C5C[C@@H](O)CC[C@]5(C)[C@H]4CC[C@]3(C)[C@H]1[C@@H]2C 10.6%
COc1cc(OC)c2oc(-c3ccc(OC)c(OC)c3)c(O)c(=O)c2c1 -1.17%
CC12CCC3c4ccc(O)cc4CCC3C1CCC2OC(=O)CCC1CCCC1 (centres undefined) -3.96%
COc1ccc(C2COc3c(ccc(O)c3OC)C2)c(OC)c1O (centres undefined) -5.05%
CCOC(=O)C(=O)C1(C(=O)OCC)Oc2cc(OC)cc(OC)c2C(=O)C1c1ccccc1 (centres undefined) 14.2%
C[C@H]1[C@@H](O)O[C@@H]2OC3(C)CC[C@H]4[C@H](C)CC[C@@H]1[C@@]24OO3 -22.8%
CC1(C)CCC2(C(=O)O)C(O)CC3(C)C(=CCC4C5(C)CCC(O)C(C)(C)C5CCC43C)C2C1 (centres undefined) -10.1%
COc1c(C(=O)O)ccc2c1CCC(C)(C)O2 17.1%
CC1=CCCC(C)=CCC(C)(C)C=CC1 -0.753%
CC(=O)OC1CC[C@@]2(C)C(CC[C@]3(C)C2CCC2C4CC(C)(C)CCC4(C(=O)O)CC[C@]23C)C1(C)C (some centres undefined) 5.8%
CCOC(=O)C1(O)Oc2cc(OC)cc(OC)c2C(=O)C1c1ccccc1 (centres undefined) -4.01%
CC(=O)c1cc2c(cc1O)OC(C)(C)C=C2 16.8%
CC(=O)O[C@@H]1CC2C(C)(C)CCC(=O)[C@]2(C)C2CC[C@@]3(C)[C@H](c4ccoc4)OC(=O)C4OC43[C@@]21C (some centres undefined) -0.737%

inhibition, active:
O=c1c(O)cc([C@H]2Oc3cc(O)cc(O)c3C[C@H]2O)cc2c([C@H]3Oc4cc(O)cc(O)c4C[C@H]3O)cc(O)c(O)c12 31.2%
